Test results taken from PubChem BioAssay AID1030 (National Center for Advancing Translational Sciences (NCATS), 2008).
Hit rate of the full screen: of about 220,000 compounds, about 16,000 (7.3%) were called active. Another 25% or so got no clear call; they are omitted. Shown is part of a subset that was picked to be rich in actives. Unmarked numbers belong to inactive results. Calls come from the whole dose curve; as a rule, active = well fitted inhibition curve with a large enough effect (not every such curve was filed as active); inconclusive = small, poorly fitted or top-dose-only effect, or another doubt; inactive = no such curve, though single readings can be large or run the other way.

target: Aldehyde dehydrogenase 1A1 (Homo sapiens) (UniProt P00352); assay: qHTS Assay for Inhibitors of Aldehyde Dehydrogenase 1 (ALDH1A1); conditions: Purified ALDH1A1, NADH fluorescence, propionaldehyde substrate; series mostly up to 75.3 µM; activity, negative = inhibition: at the top concentration;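 for activity, negative = inhibition: plate controls were no enzyme wells and a reference inhibitor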
Sequence (P00352 whole entry, looked up): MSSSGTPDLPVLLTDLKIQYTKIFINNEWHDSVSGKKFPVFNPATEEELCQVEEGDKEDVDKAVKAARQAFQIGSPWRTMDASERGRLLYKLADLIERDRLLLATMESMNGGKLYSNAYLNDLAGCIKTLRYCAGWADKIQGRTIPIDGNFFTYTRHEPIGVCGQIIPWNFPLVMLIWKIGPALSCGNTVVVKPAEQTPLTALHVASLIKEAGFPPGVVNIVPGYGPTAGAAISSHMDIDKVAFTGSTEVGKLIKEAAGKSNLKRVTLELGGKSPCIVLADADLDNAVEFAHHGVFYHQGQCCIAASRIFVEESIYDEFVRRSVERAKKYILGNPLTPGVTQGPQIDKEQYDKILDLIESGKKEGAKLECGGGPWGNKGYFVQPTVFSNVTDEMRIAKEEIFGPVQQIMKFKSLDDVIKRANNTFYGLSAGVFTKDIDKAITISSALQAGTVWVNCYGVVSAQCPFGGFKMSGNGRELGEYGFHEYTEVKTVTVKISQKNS
Potency is the fitted concentration of half-maximal effect.

Compound	activity, negative = inhibition	Potency
Cn1cnc(C(F)(F)F)c1-c1ccc([N+](=O)[O-])cc1	18.6%	–
C/C(=N\NC(=O)c1cccnc1)c1ccc(-n2ccnc2)cc1	8.66%	–
CC1COc2ccccc2N1C(=O)c1cccnc1Cl (stereo unspecified)	-3.66%	–
CCOC(=O)C1CCCN(C(=O)CN(c2ccc(OC)cc2)S(=O)(=O)c2c(C)noc2C)C1 (stereo unspecified)	1.65%	–
Cc1cc(C)c2cc(CN(Cc3cccs3)Cc3nnnn3CC3CCCO3)c(=O)[nH]c2c1 (stereo unspecified)	–	11.2 µM (active)
COc1ccc(C2C(C(=O)Nc3ccccc3OC)=C(C)Nc3nnnn32)c(OC)c1 (stereo unspecified)	-14.3%	–
O=C(CSCc1c(F)cccc1Cl)NCC1CCCO1 (stereo unspecified)	2.6%	–
COC(=O)c1cc(=O)n(-c2c(Cl)cc(C(F)(F)F)cc2Cl)[nH]1	-14.8%	–
CN(C)S(=O)(=O)c1cccc(NC(=O)COC(=O)c2cc(=O)[nH]c(=O)[nH]2)c1	9.89%	–
O=C(CSc1cccc[n+]1[O-])NCCCc1ccccc1	3.85%	–
CC(C)[C@@H]1NC(=O)[C@H](Cc2ccccc2)NC(=O)[C@@H](CC(=O)O)NC(=O)CNC(=O)[C@H](CCCNC(=N)N)NC1=O	7.85%	–
O=C1c2ccccc2C(Nc2ccc3c(c2)OCCO3)N1Cc1ccco1 (stereo unspecified)	–	7.08 µM (active)
C=CCn1c2ccccc2c2nnc(SCc3[nH]c(=O)[nH]c3C(=O)CCCCC(=O)OCC)nc21	–	10 µM (active)
Cc1ccc(NC(=O)N2CCSc3ccccc32)cc1	-7.34%	–
Cc1nnc(SCC(N)=O)n1CC1CCCO1 (stereo unspecified)	8.21%	–
COc1ccc(-c2cc(C(=O)NCc3ccco3)no2)cc1OC	-8.06%	–
Cc1cccc(C(=O)N2CCCN(C(=O)c3cccc(C)c3)CC2)c1	-5.29%	–
CC(=O)C1=C(O)C(=O)N(c2cccnc2)C1c1ccc([N+](=O)[O-])cc1 (stereo unspecified)	–	20 µM (active)
COCCNC(=S)N1CCC(NC(=O)C23CC4CC(CC(C4)C2)C3)CC1	3.85%	–
Nc1ccccc1N	6.38%	–
CCC1C/C(=C/c2cccs2)C(=O)/C(=C/c2cccs2)C1 (stereo unspecified)	-1.08%	–
CCOc1cccc(-n2nnnc2-c2ccc(OC)cc2)c1	–	25.1 µM (active)

Compound	activity, negative = inhibition	Potency
Brc1ccc2ncnc(NCc3cccnc3)c2c1	-13.4%	–
COc1ccc(C(=O)COC(=O)COc2ccc(C)c(C)c2)cc1	-12.5%	–
O=C1COc2ccc(C(=O)COC(=O)c3cccnc3Cl)cc2N1	-2.97%	–
CCCCN(C)C(=O)c1ccc2c(c1)N(CC)C(=O)c1ccccc1S2(=O)=O	8.84%	–
Cc1cc([N+](=O)[O-])ccc1NC(=O)c1ccc(NC(=O)C(C)C)cc1	7.48%	–
CNC(=O)CN1C(=O)c2ccccc2S1(=O)=O	4.14%	–
Cc1cc(Cl)c(S(=O)(=O)NCC2CCCO2)cc1OCC(N)=O (stereo unspecified)	-6.11%	–
N#CC1(C#N)C(C(=O)C23CC4CC(CC(C4)C2)C3)C12CCOCC2 (stereo unspecified)	-4.11%	–
Cc1c(Cl)c([N+](=O)[O-])nn1CC(=O)NCC1CCCO1 (stereo unspecified)	7.79%	–
CCCCn1c(N)c(N(CC)C(=O)/C=C/c2ccco2)c(=O)[nH]c1=O	-2.37%	–
O=C(CSc1nnc(-c2ccncc2)n1-c1ccc(Cl)cc1)Nc1ccc(C(=O)O)cc1	6.45%	–
CNc1ccc([N+](=O)[O-])cc1C(=O)O	13.6%	–
N#Cc1cnn2cc(CCN3CCOCC3)c(-c3ccc(F)cc3)nc12	-12.3%	–
CC1Cc2ccccc2N1C1=CC(=O)CC(C)(C)C1 (stereo unspecified)	-16.2%	–
NC(=O)C[n+]1cccc(C(N)=O)c1	2.11%	–
O=C(/C=C/c1ccc(OCc2c(F)cccc2Cl)cc1)N1CCOCC1	-4.08%	–
CC1(C)O[C@@H]2C[C@@H]3[C@H]4C[C@@H](F)C5=CC(=O)C=C[C@]5(C)[C@@]4(F)[C@@H](O)C[C@]3(C)[C@]2(C(=O)CO)O1	12.1%	–
O=C(Nc1cccc(C(F)(F)F)c1)c1cnccn1	4.04%	–
COc1ccc2nc(Nc3nc(-c4cc5ccccc5oc4=O)cs3)sc2c1	1.54%	–
CCOc1ccc(-n2c(N)c(C(=O)NCC3CCCO3)sc2=S)cc1 (stereo unspecified)	–	15.8 µM (active)
Cc1ccc(N2C(=O)SC(N(CC(=O)O)c3ccc(C)cc3)C2=O)cc1 (stereo unspecified)	15.4%	–
Cn1c(SCC(=O)NC2CCCCC2)nnc1-c1ccc(N)cc1	4.84%	–

Compound	activity, negative = inhibition	Potency
Cc1nnc(SCc2cccc(Cl)c2)n(N)c1=O	4.04%	–
CNC(=O)NC(=O)CSc1nnc(-c2ccc(F)cc2)n1CC1CCCO1 (stereo unspecified)	-7.93%	–
O=C(O)c1cccc(S(=O)(=O)Nc2ccc(O)cc2Sc2nc3ccccc3s2)c1	–	22.4 µM (active)
COC(=O)c1cc(NC(=O)CN2CCN(C(C)=O)CC2)cc(C(=O)OC)c1	9.25%	–
COc1cccc(CC(=O)N2CCCC(CCC(=O)N3CCN(c4ccccn4)CC3)C2)c1 (stereo unspecified)	2.51%	–
Cc1ccc(NC(=O)c2ccc(Oc3ncccn3)cc2)cc1	4.07%	–
CC(CNc1ccc([N+](=O)[O-])c2cccnc12)Nc1c([N+](=O)[O-])cc(C(F)(F)F)cc1[N+](=O)[O-] (stereo unspecified)	-0.123%	–
CN1CCN(NC(=O)c2ccc(S(=O)(=O)N3CCCCCC3)cc2)CC1	-2.19%	–
Cc1ccc2nsnc2c1S(=O)(=O)N1CCCC1C(=O)O (stereo unspecified)	-3.73%	–
Cc1ccc(C(=O)NCC(=O)O)s1	1.87%	–
O=C(Nc1ccc([N+](=O)[O-])cc1)C1(c2ccccc2)CCOCC1	4.59%	–
CCC1(CC)NC(=O)N(CC(=O)OCC(=O)NC(=O)c2ccccc2)C1=O	-4.7%	–
Cc1ccc(NC(=S)NC(=O)c2ccc(-c3ccccc3)cc2)c(C)c1	–	11.2 µM (active)
Cc1ccc2c(c1)N(C(=O)CCC(=O)N1CCc3ccccc3C1)CCO2	–	20 µM (active)
COc1cccc(NCCC(=O)c2cccc([N+](=O)[O-])c2)c1	–	0.224 µM (active)
Cc1cc(C)c2c(-n3cccc3)c(C(=O)NNS(=O)(=O)c3ccc(F)cc3)sc2n1	–	2.24 µM (active)
CN(C)/C=C/C(=O)c1cnc2sccn2c1=O	6.38%	–
CC(N=Cc1nc(-c2ccccc2)oc1O)c1ccccc1 (stereo unspecified)	-0.118%	–
Cc1cccc(NC(=O)c2ccc3nsnc3c2)c1C	-4.39%	–
Cc1ccc(S(=O)(=O)N(C)C)cc1NC(=O)/C=C/c1cccs1	–	0.447 µM (active)
Cc1cc(C)n(-c2nc(C(F)(F)F)nc3ccccc23)n1	4.02%	–
Nc1c(C(=O)O)cnn1-c1ccccc1	-1.91%	–

Compound	activity, negative = inhibition	Potency
CCC(C)(C)NC(=O)CN(C(=O)C(=O)Nc1ccc2c(c1)OCCO2)C(C)(C)CC	1.57%	–
c1ccc(C(c2ccccc2)N2CCN(Cc3nnnn3C3CCCCC3)CC2)cc1	–	7.94 µM (active)
CCCOc1ccccc1C1CC(=O)Nc2cc3c(cc21)OCO3 (stereo unspecified)	2.64%	–
CC(C)(C)OC(=O)NCCCC1=CC2=CC(=O)C(C)(OC(=O)c3ccco3)C(=O)C2=CO1 (stereo unspecified)	-5.63%	–
Cc1nn(-c2ccccc2)c2c1C(c1cccc([N+](=O)[O-])c1)N(c1ccccc1)C(=O)N2 (stereo unspecified)	-4.59%	–
Cn1cc([N+](=O)[O-])c(C(=O)Nc2cnn(Cc3ccc(F)cc3)c2)n1	3.74%	–
COc1ccc(NS(=O)(=O)c2ccc(NC(C)=O)cc2)cc1OC	1.33%	–
COc1ccccc1CNC(=O)CNC(=O)c1cn(-c2ccccc2OC)c(=O)c2ccccc12	-5.29%	–
CCc1nnc(NC(=O)c2cccs2)s1	9%	–
COc1ccccc1Oc1nc(-c2cccnc2)nc2ccccc12	–	20 µM (active)
Cc1ccc(CC(=O)Nc2cccc(C#N)c2)cc1	-3.78%	–
O=C(Nc1ccccc1N1CCCCC1)c1cccc(F)c1	-9.96%	–
CCOC(=O)c1ccc(NC(=O)C2CC(=O)Nc3nc4ccccc4n32)cc1 (stereo unspecified)	12.3%	–
O=C1OC(/C=C/c2ccccc2)=NC/1=C/c1ccco1	–	11.2 µM (active)
O=C(c1ccc(F)cc1)n1cc(C(=S)N2CCOCC2)c2ccccc21	–	31.6 µM (active)
COc1cc(CNC2CCCCC2)c(Br)cc1OC1CCCC1	-3.19%	–
O=C(CC1SCCNC1=O)Nc1ccc(Cl)c(Cl)c1 (stereo unspecified)	-1.94%	–
COCCNC(=S)Nc1cc(S(=O)(=O)N2CCOCC2)ccc1N1CCCCC1	–	5.01 µM (active)
CCOC(=O)c1ccc(NC(=O)Cn2nnc(-c3ccc(C)cc3)n2)cc1	0.713%	–
CCOc1ccc2c(c1)cc(CN(C(=O)CC)C1CCCCC1)c1nnnn12	–	31.6 µM (active)
COc1cc(NC(=O)CN(C)S(=O)(=O)c2ccc3nc(C)sc3c2)cc(OC)c1	-1.71%	–
CCC(=O)Nc1ccc2c(c1)nc(CCN1CCN(C)CC1)n2C	10.7%	–

Compound	activity, negative = inhibition	Potency
OCC1(CCOc2ccccc2)CCN(Cc2cn[nH]c2-c2ccccc2)CC1	2.48%	–
COc1cccc(NC(=O)NCc2ccc(F)cc2)c1	5.85%	–
COc1cc(C2C(N3C(=O)c4ccccc4C3=O)C(=O)N2c2ccc(C)c(C)c2)cc(OC)c1OC (stereo unspecified)	3.1%	–
CC(C)N(Cc1nc(-c2ccc3c(c2)OCO3)no1)CC1CCC(=O)N1 (stereo unspecified)	2.18%	–
C[C@@H](C(=O)N1CCNCC1)n1cc(CCC(=O)O)nn1	0.0753%	–
Cc1cccc(C2c3[nH]c4ccccc4c3CCN2C(=O)c2cc(-c3cccn3C)n[nH]2)n1 (stereo unspecified)	-6.8%	–
Cc1ccc(S(=O)(=O)N2CCN(C(=O)c3cccs3)CC2)cc1	8.32%	–
Cc1noc(C)c1COC(=O)COc1ccc(-c2ccccc2)cc1	-3.27%	–
CCn1c(O)c(N=NC2=NC(=O)CS2)c2cc(C)ccc21	–	14.1 µM (active)
O=C(Nc1cccc(F)c1)N1C2CCC1CC(O)(c1cccnc1)C2 (stereo unspecified)	2.68%	–
COC(=O)Nc1c(C)n(C)n(-c2ccccc2)c1=O	4.54%	–
Cc1ccccc1CN1C[C@@H]2C[C@@H](c3ccc4nsnc4c3)N3CCC[C@@]23C1=O	1.38%	–
COc1ccc(C(C)=O)cc1CSc1nc2nc(C)cc(C)n2n1	–	20 µM (active)
Cc1cc(C)c(S(=O)(=O)NCC2CCC(C(=O)NCc3ccc4c(c3)OCO4)CC2)c(C)c1 (stereo unspecified)	–	28.2 µM (active)
O=C(CCc1n[nH]c(=O)[nH]c1=O)N/N=C/c1ccc(Br)o1	-3.34%	–
O=C(Nc1ccccc1C(F)(F)F)N1CCCC1c1cccnc1 (stereo unspecified)	1.15%	–
O=C(C1CCN(C2CCN(Cc3ccc4cc(F)ccc4n3)CC2)CC1)N1CCCC1	-6.91%	–
COC(=O)c1cc(C)sc1NC(=O)CC1Nc2ccccc2NC1=O (stereo unspecified)	-11.8%	–
